Our source for the activation values is PubChem BioAssay AID652017 (The Scripps Research Institute Molecular Screening Center, 2013).

The whole screen tested about 370,000 compounds, of which about 3,800 (1%) were called active. The entries come from a sample that favours actives as a whole. Unmarked numbers belong to inactive results. Cut-off read from the data, not from the text of the source: active = activation above about 7.8%; inactive = the rest.

This assay in a line: SMARCA2 (BRM) function activators, primary screen, cell-based, luminescence, high throughput (AID 652017).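 Note: 0% = vehicle wells and 100% = reference activator wells.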 To be noted: MG213 cells, MMTV-luciferase reporter, dexamethasone, overnight; at 9.1 µM; hits give high values. In general terms: In a reporter assay the amount or activity of a reporter protein is the signal.
On to `COc1ccc(/C=N/NC(=O)c2cc(-c3cccc(C)c3)nc3ccccc23)cc1O`, for which the activation is 8.84% (active).
In the case of `COc1ccc(CN2CC[C@H]3C=CC[C@@H](C(=O)N4CCOCC4)[C@H]3C2=O)cc1OC`, the activation is 1.07%.
For the compound `Cc1ccccc1CN1CCCCC(NC(=O)c2cccc(C#N)c2)C1=O` (configuration not stated), the activation was -3.87%.
The figure for `C=CCN1C(=O)[C@H](CC(=O)NCCCN2CCCC2=O)[C@@]2(C(=O)OCC)CCCC=C12` is -0.89%; for `CCOC(=O)[C@]12CCCC=C1N(CCCOC)C(=O)[C@@H]2CC(=O)N1CCOCC1` it is -2.55%; for `Cc1ccc(-n2c(COc3ccccc3)nnc2SCC(=O)Nc2ccc3c(c2)OCCO3)cc1` it is -5.34%.
Consider `Cc1ccc(CN(N=Nc2nonc2N)c2nonc2N)c(C)c1`, for which the activation is -3.9%.
The figure for `CCCC[C@H]1C2CC(OC(=O)NCc3ccccc3)C(C2)[C@H]2CCCCN21` (some centres not stated) is -0.93%; for `COC(=O)[C@]12C[C@H](CC(=O)NCc3ccccc3)C(=O)N(Cc3ccccc3)C1=C[C@H](COCc1ccccc1)O[C@@H]2C` it is 2.84%; for `CN(C)S(=O)(=O)c1ccc2oc(SCC(=O)Nc3ccccc3F)nc2c1` it is 12% (active).
The value for `CCCCOC(=O)Nc1nnc(CC(=O)NCc2ccccc2)s1` was -0.38%; that for `CCN(CC)CCCNC(=O)Cn1cnc2sc(C)c(S(=O)(=O)N3CCN(c4ncccn4)CC3)c2c1=O` was -0.93%; that for `COc1ccc(OCc2cccc(C(=O)N3CCCC3)c2)cc1` was 7.84% (active).
As to `CCOC(=O)CNC(=O)N(C)[C@H]1C[C@H]2c3[nH]c4c(-c5ccc6c(c5)OCO6)cccc4c3CCN2C(=O)[C@H]1[C@H](C)O`, the activation was -1.46%.
In the case of `O=C(CSc1nc2c(c(=O)[nH]1)CCCC2)N1CCCCC1`, the activation was -4.24%.
The figure for `CC1CCN(CC(=O)c2c[nH]c3ccccc23)CC1` is 4.35%; for `CCOC(=O)[C@@]12CCC3=C1N(CCC3)C(=O)[C@H](CC(=O)N1CCN(C(=O)c3ccco3)CC1)C2` it is -0.99%; for `CC1Cc2ccccc2N1C(=O)CSc1nc2ccccc2o1` (configuration not stated) it is 1.43%.
Consider `CCOC(=O)c1nnn(CC(=O)Nc2cccc(F)c2)c1C(=O)OCC`, for which the activation is -2.09%.
Regarding `CCCSC(=S)NC1CCS(=O)(=O)C1` (configuration not stated), the activation is 8.13% (active).
Regarding `COc1ccc2nc(/N=C(\N)NC(=O)Nc3ccccc3)nc(C)c2c1`, the activation is 28.8% (active).
The value for `O=C(CSc1nc2ccccc2n1Cc1ccccc1)NNC(=S)Nc1ccccc1` was 4.3%.
In the case of `COc1ccc(-c2cc3ncccc3cn2)cc1`, the activation was 8.94% (active).
The figure for `O=C(Nc1cccc(Cl)c1)OC1CC2CC1[C@H]1CCCCN1[C@H]2Cc1ccccc1` (some centres not stated) is -2.01%; for `COCCOC1CCN(C(=O)c2ccc(OC)c(OC3CCN(C(C)C)CC3)c2)CC1` it is -1.95%.
`Cn1c(SCC(=O)c2cccs2)nnc1-c1ccco1`: the activation was 2.45%.
The figure for `O=C(CSc1cccc[n+]1[O-])c1ccc(-c2ccccc2)cc1` is 1.84%; for `O=C(Nc1ccccc1C(F)(F)F)c1cc(-c2ccc(O)cc2)on1` it is 1.17%.
The figure for `Cc1ncn2cc(-c3ccc(Cl)cc3Cl)[nH]c(=O)c12` is 5.25%.
As for `Cc1ccccc1CS(=O)(=O)Cc1ccc(C(=O)Nc2ccc(Cl)cc2)o1`, the activation was -8.47%.
The value for `O=C(COc1cc(Cl)c(Cl)cc1Cl)NC(=O)NC1CCCC1` was -2.73%.
The figure for `CCC(=O)Nc1ccc2nn(-c3ccc(F)cc3)nc2c1` is 9.02% (active); for `CCCCNc1ccc(C(=O)Nc2cccc(C)n2)cc1[N+](=O)[O-]` it is -1.63%.
The figure for `Cc1ccccc1C(=O)O` is -3.71%; for `Cc1ccc(O)c(CNc2nc3ccccc3n2C)c1` it is 9.3% (active); for `O=C(CCCCO)c1ccc(O)c(Cl)c1` it is -1.51%.
Consider `Cc1ccc(C2=C/C(=C\c3cccnc3)C(=O)O2)cc1`, for which the activation was 5.23%.
The figure for `O=C(N[C@H]1CC[C@H](CC(=O)N2CCCCC2)O[C@@H]1CO)c1cccc(F)c1` is 8.81% (active); for `Cc1cc(=O)[nH]c(Nc2cccc(Br)c2)n1` it is -1.71%; for `CC(=O)c1cc(CN2CCC(n3nccc3NC(=O)c3ccccc3Cl)CC2)cs1` it is -2.24%.
On to `CC(C)(C)n1nc(C2CC2)c(Br)c1NC(=O)c1ccccc1F`, for which the activation is -3.81%.
The value for `CCN(CC)C(=O)CC[C@H]1CC[C@]2(CCCN(Cc3ccc(Cl)cc3)C2)O1` was -0.46%.
The value for `CSc1ccc(C=Nn2c(-c3ccc(F)cc3)n[nH]c2=S)cc1` was -5.15%; that for `Cn1c(=O)c2c(nc(N/N=C/c3cccs3)n2Cc2ccc(Br)cc2)n(C)c1=O` was -0.25%; that for `CC(=O)c1sc(N/N=C\c2ccc(C)cc2)nc1C` was 13.4% (active).
The value for `Nn1c(SCC(=O)Nc2ccc(S(N)(=O)=O)cc2)nnc1-c1n[nH]c2c1CCC2` was 0.23%.
With `CCCC[C@H](C(=O)N(CC)c1ccccc1)[C@@H](O)c1ccc2ccccc2c1`, the activation was -2.79%.
The figure for `O=C(Nc1nc2ccc(Cl)cc2s1)c1cc(-c2ccc(Cl)cc2)nc2ccccc12` is -3.62%; for `Brc1ccc2nc(-c3ccccc3)c(Cc3ccccc3)n2c1` it is 3.02%.
The figure for `CCC(C)[C@@H](C(=O)OC)N(CCc1cn(Cc2ccccc2)nn1)S(=O)(=O)c1ccccc1Br` (some centres not stated) is -5.37%; for `CCOC(=O)c1cnc2ccc(F)cc2c1Nc1ccc2c(c1)OCCO2` it is -4.81%.
The figure for `C[C@]1(C(=O)NCCc2c[nH]c3ccccc23)C=C[C@@H](Cc2ccccc2)N1C(=O)c1ccccc1` is 1.41%; for `CN(C)[C@H]1CCN(c2cccc3c2S(=O)(=O)N2CC[C@H](C2)O3)C1` it is 0.57%; for `Cc1c(NC(=O)CSc2cccc3cccnc23)c(=O)n(-c2ccccc2)n1C` it is 8.2% (active).
On to `COc1ccc2c(c1)CN1CN(CCc3ccccc3)S(=O)(=O)CC21` (configuration not stated), for which the activation was 5.9%.
The figure for `COC(=O)C1CN(Cc2ccc(F)cc2)CCS(=O)(=O)N1Cc1ccc(Cl)cc1` (configuration not stated) is -2.03%.
The figure for `O=C(OCC(=O)c1cccs1)c1ccc([N+](=O)[O-])o1` is -0.97%.
For the compound `O=C(Nc1cccc(Cl)c1)c1cncn1-c1ccc(F)cc1`, the activation was -2.14%.
The figure for `Cc1ccc(OCCCCc2c(C)n[nH]c2C)cc1` is -4.25%.
For `CC(C)CNc1cccc2c1S(=O)(=O)N(Cc1cn(Cc3ccc(Cl)cc3)nn1)Cc1ccccc1O2`, the activation was 0.35%.
Consider `O=C1CCC(C(=O)N2CCCCO2)CN1Cc1cccc(C(F)(F)F)c1` (configuration not stated), for which the activation was -2.44%.
The value for `O=C(CN1CCC(NC(=O)NCc2ccccc2)CC1)Nc1ccc2c(c1)OCCO2` was 0.31%.
The value for `CN1C(=O)c2cc(NS(C)(=O)=O)ccc2OC[C@@H]2O[C@@H](CC(=O)NCc3ccc(-c4ccccc4)cc3)CC[C@H]21` was 0.34%; that for `CC1CC(C)CN(CCC(=O)Nc2ccc3c(c2)CCC3)C1` (configuration not stated) was -0.27%.
The figure for `Cc1cccc(C2C3=C(CCCC3=O)N=C3c4ccccc4C(=O)C32)c1` (configuration not stated) is 1.45%.
For the compound `Cc1cc(NS(=O)(=O)c2ccc(NC(=O)CSc3nnc(-c4ccc(C(C)(C)C)cc4)n3Cc3ccco3)cc2)nc(C)n1`, the activation was -2%.
The figure for `Cc1ccc(C(=O)C2CCN(CC(=O)NCCC(C)C)CC2)cc1` is -3.11%; for `O=C(CCl)NC1CCCCN(Cc2cccc(C(F)(F)F)c2)C1=O` (configuration not stated) it is -2.12%.
The value for `CC(=O)Oc1ccc(C(=O)Nc2nccs2)cc1` was 9.12% (active).
Consider `Cc1c(C(=O)Nc2cccc(-c3nnc4n3CCCCC4)c2)oc2ccccc12`, for which the activation was -1.34%.
The value for `CCOc1cccc2c1OC1(CCCCC1)N1N=C(c3cccnc3)CC21` (configuration not stated) was 8% (active); that for `CCOc1cc(NC(=S)NCCCN(C)C)c(OCC)cc1NC(=O)C1CC1` was 1.16%; that for `CCc1nc2ccc(C(=O)NCCNC(C)=O)cn2c1N(CC)Cc1cccc(Br)c1` was -2.59%.
The figure for `COC(=O)CCC(=O)N1CCCC(CO)(Cc2ccccc2)C1` (configuration not stated) is 3.15%.
The value for `CCc1nc2c(OCCOc3ccccc3)cccn2c1N(C)C(=O)c1ccc(OC)cc1` was -6.52%; that for `CN(C)c1nc(=Nc2cccc(Cl)c2)ss1` was 10.5% (active); that for `COC(=O)C[C@@H]1CC[C@@H]2[C@H](COc3ccc(NC(=O)c4cccc(F)c4)cc3C(=O)N2C)O1` was -3.28%.
Turning to `CC(=O)Nc1cc(-c2cccc(CO)c2)cn2c(-c3cccc(C(F)(F)F)c3)cnc12`, the activation was -2.27%.
The figure for `CCOC(=O)c1c(C)[nH]c(C2=NNC(=NC(C)COC)SC2)c1C` (configuration not stated) is 10.5% (active).
The figure for `Cc1csc(Nc2ccc(Cl)cc2)[n+]1-c1ccc(Cl)cc1` is -3.27%; for `CC(=O)Nc1ccc(Nc2nc3c(S(=O)(=O)c4ccc(C)c(C)c4)nnn3c3ccccc23)cc1` it is 0.7%.
In the case of `Cc1ccc(C)c(NC(=O)CCS(=O)(=O)c2ccccc2)c1`, the activation is 0.55%.
The value for `COC(=O)[C@]12C[C@H](CC(=O)NCc3ccc(C)o3)C(=O)N(CCC3=CCCCC3)C1=C[C@H](C(C)(C)C)O[C@@H]2C` was 3.47%; that for `CCN1CCC(=NNC(=O)c2ccc(C)c([N+](=O)[O-])c2)CC1` was -0.87%; that for `COC(=O)[C@]12C[C@H](CC(=O)N3CCOCC3)C(=O)N(Cc3ccc(Cl)cc3Cl)C1=C[C@H](COCc1ccccc1)O[C@@H]2C` was -3.76%.
Turning to `CC1(C)CC(=O)C=C(NCCN2CCNCC2)C1`, the activation was -1.09%.
The figure for `COc1ccccc1OCC(=O)O/N=C(\N)c1ccccn1` is 8.43% (active).
